CHX counter – counter-screen for Shiga toxin inhibitors: cycloheximide protein synthesis inhibition; cell reporter, cycloheximide protein synthesis inhibition counterscreen; max response, %; actives 12% (n = 300,000); AID 2314; in the data active = max response mostly above about 13%, no sharp cut-off; inactive = mostly below about 14%; also: read at 38.3 µM for the half of the compounds with a filed dose; 0% is about no effect
RE007 growth inh – less growth of the S. pombe RE007 Vpr strain. S. pombe RE007 Vpr strain, BacTiter-Glo ATP luminescence, 24 h. Potency, µM (doses to about 92.2 µM), for the others: at the top dose activity change, negative = less growth, usual class: inhibitors. AID 651644. actives 0.21% (n = 360,000); active = well fitted falling curve with a large enough effect; inconclusive = small, poorly fitted or top-dose-only effect; inactive = no such curve, though single readings can be large or run the other way; also: potency is read from the fitted curve at half-maximal effect; % is scaled to controls: 0 for no effect and ±100 for the full control effect; nearly all actives have a fitted effect of over 50% in size
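Fission yeast strain RE007, carrying one chromosomally integrated HIV-1 vpr copy, was seeded at OD 0.01 in PMG+AL medium with 23 nL pinned compound. After 24 h at 30 °C and 99% humidity, viability was read by BacTiter-Glo luminescence.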
Shiga inhibitor – Shiga toxin inhibition; Vero cells, Shiga toxin protein synthesis inhibition reporter; inhibition, % at 38.7 µM; actives 9.2% (n = 290,000); in the data active = inhibition mostly above about 28%, no sharp cut-off; inactive = mostly below about 43%; also: 0% is about no effect
LmPK inhibitor – inhibitors of Leishmania mexicana pyruvate kinase. purified LmPK, Kinase-Glo ATP luminescence, 1 h. Potency, µM (highest dose often 57.5 µM), inactives show top-dose activity change, negative = inhibition, usual class: inhibitors. actives 0.37% (n = 290,000). AID 1721; also: potency is read from the fitted curve at half-maximal effect; % is scaled to controls: 0 for no effect and ±100 for the full control effect
Target sequence (Q27686 whole entry, looked up): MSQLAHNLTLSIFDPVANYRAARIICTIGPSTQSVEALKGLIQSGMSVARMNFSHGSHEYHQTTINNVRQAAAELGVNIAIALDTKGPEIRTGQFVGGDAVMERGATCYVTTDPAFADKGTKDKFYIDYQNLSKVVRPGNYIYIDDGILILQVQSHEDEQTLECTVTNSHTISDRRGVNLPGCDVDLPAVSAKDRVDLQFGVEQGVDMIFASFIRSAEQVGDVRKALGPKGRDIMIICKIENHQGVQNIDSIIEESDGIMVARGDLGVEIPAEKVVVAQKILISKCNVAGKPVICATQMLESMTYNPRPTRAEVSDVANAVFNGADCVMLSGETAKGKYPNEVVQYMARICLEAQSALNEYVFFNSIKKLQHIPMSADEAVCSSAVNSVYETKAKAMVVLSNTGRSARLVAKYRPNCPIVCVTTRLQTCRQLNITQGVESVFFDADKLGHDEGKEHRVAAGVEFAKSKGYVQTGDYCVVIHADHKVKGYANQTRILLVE
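Kinase-Glo luminescence read after 1 h RT reaction of 0.1 nM LmPK with 0.5 mM PEP and 0.1 mM ADP. Activity scaled between uninhibited and enzyme-free controls.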
Giardia FBPA inh – blocks Giardia fructose-bisphosphate aldolase activity; A8B2U2; purified Giardia FBPA; Potency, µM (top dose mostly 59.6 µM), without a hit: at the top dose activity, negative = inhibition, usual class: inhibitors; actives 0.71% (n = 290,000); AID 2451; also: potency is read from the fitted curve at half-maximal effect; % is scaled to controls: 0 for no effect and ±100 for the full control effect; nearly all actives have a fitted effect of over 55% in size
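Giardia FBPA (40 nM reagent) was preincubated 10 min at RT with compound (up to 57.5 uM final), then substrate plus GAPDH/TPI/NAD/arsenate coupling system with diaphorase/resazurin was added; resorufin fluorescence (525/598 nm) was read after 20 min.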
Tb PYK inh – inhibitors of Trypanosoma brucei pyruvate kinase; Q57TT1; TbPYK enzyme, Kinase-Glo Plus ATP luminescence, 45 min; Potency, µM (series often up to 76.8 µM), for the others: top-dose activity, negative = inhibition, most hits filed as inhibitors; actives 0.12% (n = 410,000); AID 624173; also: potency is read from the fitted curve at half-maximal effect; % is scaled to controls: 0 for no effect and ±100 for the full control effect; nearly all actives have a fitted effect of over 50% in size
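Luminescent Kinase-Glo Plus end-point after 45 min room-temperature reaction of T. brucei pyruvate kinase started with 130 uM ADP (final). Buffer TEA 50 mM pH 7.2 with KCl, MgCl2, BSA, Tween-20; titration-based qHTS with fitted concentration-effect curves.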
An asterisk follows results filed as active; ? = inconclusive; · = not tested or not shown; [ ] = another dose, or the depositor's remark. Only a selection was taken, and hits are over-represented in it overall. Unless noted, calls follow the shape of the dose curve; as a rule, active = well fitted curve in the direction sought with a large enough effect; inconclusive = small, poorly fitted or top-dose-only effect, or another doubt; inactive = no such curve, though single readings can be large; an effect the other way counts as inactive or inconclusive.

SMILES	CHX counter	RE007 growth inh	Shiga inhibitor	LmPK inhibitor	Giardia FBPA inh	Tb PYK inh
COc1cccc(CNC(=O)CSc2ncc(S(=O)(=O)c3ccc(C)c(Cl)c3)c(=O)[nH]2)c1	·	·	·	·	·	-0.3%
CCCN(CC(=O)Nc1ccccc1C)C(=O)/C=C/c1ccc(S(=O)(=O)N2CCCCCC2)cc1	·	-3.0%	·	·	·	2.3%
CC(=O)c1cccc(NC(=S)NC(=O)CC(C)(C)C)c1	20.2*	5.0%	29.7	1.7%	0.6%	1.3%
Cc1ccnc(NC(=O)/C=C/c2ccccc2[N+](=O)[O-])c1	34.1*	·	72.6*	-26.8%	-8.8%	·
CCCCCc1nnc(NC(=O)C2CCCO2)s1 (centres undefined)	44.2*	13.7%	66.8*	-1.1%	-0.9%	-5.6%
COc1cc(/C=N/NC(=O)c2ccncc2)ccc1OCC(=O)Nc1ccccc1	30.3*	6.1%	56.1*	-0.5%	-1.8%	1.5%
O=C(CSc1nnc(SCc2cccc3ccccc23)s1)Nc1ccc(C(=O)O)cc1	-6.7	-7.2%	-9.8	0.9%	13.0%	-15.7%
O=C(CNc1cccc([N+](=O)[O-])c1)N/N=C/c1ccc([N+](=O)[O-])o1	-0.9	-10.6%	-7.3	-0.5%	-1.0%	-1.5%
Cc1nn(CC(=O)c2ccccc2Cl)c(C)c1[N+](=O)[O-]	47.9*	24.8%	93.1*	?	-0.8%	1.8%
CCn1nc(C)c2c(-c3ccccc3)cc(=O)n(C(C)C(=O)NCc3ccccc3OC)c21 (centres undefined)	·	·	·	·	·	-1.8%
O=C(CCCCCN1C(=O)c2ccccc2C1=O)Nc1ccc2c(c1)OCCO2	18.4	-1.5%	46.7	2.7%	-1.0%	0.4%
CCOC(=O)Cc1csc(-n2sc3ccccc3c2=O)n1	38.1*	-6.4%	32.7	27.2%	?	?
Cc1cc(C)c2c(N)c(C(=O)N/N=C/c3cccs3)sc2n1	53.5*	-17.6%	91.9*	0.4%	1.0%	1.9%
CC(C)Oc1ccc(-c2nc(NCC3CCCO3)c3ccccc3n2)cc1 (centres undefined)	20.3*	2.3%	47.4*	-1.8%	-4.6%	0.7%
Cc1ccc(-c2noc(CCC(=O)Nc3ccc(F)cc3Cl)n2)cc1	·	·	·	·	·	1.8%
CC(C)c1ccc(/C=N/NC(=O)c2ccccc2Cl)cc1	45.9*	17.5%	107.2*	0.9%	-14.6%	3.7%
COC(=O)C1=C(C)N(Cc2ccccc2)[C@]23O[C@](C(=O)OC)(C(=O)N2C1c1ccccc1)C1CCOC(=O)C13 (some centres undefined)	·	·	·	·	-0.6%[12.9 µM]	·
CCOC(=O)C(C)/C(C)=N/NC(=O)c1cc2ccccc2cc1O (centres undefined)	0.8	14.8%	-6.8	4.5%	-20.4%	-10.2%
COc1ccc(C(=O)/C=C/Nc2ccc(S(=O)(=O)Nc3ncccn3)cc2)cc1	20.4*	·	37.7	1.7%	3.6%	·
Cc1ccc(-c2cc(C(=O)Nc3cc(C)on3)c3ccccc3n2)cc1	3.1	5.4%	15.6	3.2%	0.6%	6.3%
Cc1cc(C)nc(Nc2nc(C(N)Cc3ccccc3)cs2)n1 (centres undefined)	·	-19.4%	·	·	·	0.5%
Cc1ccc(-n2ncc(C(=O)NCCc3c[nH]c4ccccc34)c2C2CCN(C(=O)OC(C)(C)C)CC2)cc1C	·	·	·	·	·	7.2%
CCOC(=O)c1nnc2c(-c3ccc(Cl)cc3)c(C)nn2c1C	·	·	·	·	·	-12.5%
CCOc1ccc(N(C(=O)c2ccc(C)cc2)S(=O)(=O)c2ccc3c(c2)n(C)c(=O)n3C)cc1	·	·	·	·	·	2.4%
Cc1ccc(C)c(CN2C(=O)c3ccccc3S(=O)c3ccc(C(=O)N4CCCCC4)cc32)c1 (centres undefined)	·	·	·	·	·	-1.8%
SMILES	CHX counter	RE007 growth inh	Shiga inhibitor	LmPK inhibitor	Giardia FBPA inh	Tb PYK inh
CC(C)c1ccc(/C=C/C(=O)N2CCOCC2)cc1	43.0*	2.5%	28.5*	-5.1%	1.3%	2.0%
COc1cc(/C=C(\CC(=O)O)c2nc3ccccc3s2)ccc1OCC(=O)Nc1ccccc1F	·	38.0%	·	·	·	7.9%
CC(=O)OC(=C(OC(C)=O)c1ccccc1)c1ccccc1	·	7.2%	·	·	·	4.0%
Nc1ccc(NC(=O)c2ccco2)c(Cl)c1	14.9	-11.4%	25.1	2.3%	3.8%	3.3%
C/C(=N\NC(=O)c1ccc(Cl)c(Cl)c1)c1ccc(Br)s1	-1.1	1.7%	-1.9	-0.3%	3.3%	3.0%
OC1(c2cccc(C(F)(F)F)c2)CCN(c2ccc(-c3ccccc3)nn2)CC1	38.0*	-12.1%	67.5*	-2.0%	6.0%	0.0%
O=C(CSc1ccc(F)cc1)Nc1ccc(C2SCCS2)cc1	34.6*	3.1%	85.3*	3.6%	0.7%	2.1%

Compound activity (PubChem BioAssay)
